HT1080NT lethal: kills 2HG-producing HT-1080-NT fibrosarcoma cells | HT-1080-NT fibrosarcoma viability, CellTiter-Glo ATP luminescence, 48 h | Potency, µM (highest dose often 46.1 µM), without a hit: at the top dose activity, negative = less viability, usual class: cytotoxic | hit rate 1.6% among 360,000 | AID 686970;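 further: NT is the 2HG producing partner of a matched IDH1 knockdown line; potency means the concentration at half of the fitted maximal effect; 0% = DMSO-treated cells and -100% = media-only wells without cells; nearly all actives have a fitted effect of over 55% in size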
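Luminescent CellTiter-Glo readout after 48 hours of compound exposure at 37 degrees C defined viability of HT-1080-NT cells. Activity was normalized to DMSO wells and cell-free media wells; concentration-response curves were fitted and assigned curve classes.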
DT40 TDP1 no CPT: qHTS for Inhibitors of human tyrosyl-DNA phosphodiesterase 1 (TDP1): qHTS in cells in absence of CPT; Potency, µM (doses to about 46.2 µM), for the others: at the top dose activity change, negative = growth inhibition, most hits filed as inhibitors; DT40 Tdp1-/- hTDP1 cells, no CPT, ATP luminescence, 48 h; hit rate 15% among 420,000; AID 686978, 2013; further: potency means the concentration at half of the fitted maximal effect; nearly all actives have a fitted effect of over 55% in size
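Growth kinetics read by CellTiter-Glo luminescence after ≥48 hr at 37 °C. Cells: DT40 Tdp1-/- stably carrying human TDP1, 400 per well, compound exposure in the absence of CPT (DMSO vehicle).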
TDP1 cell CPT: growth inhibition of DT40 Tdp1-/-;hTDP1 cells with camptothecin (screen for TDP1 inhibitors); Potency, µM (top dose mostly 46.2 µM), inactives show top-dose activity change, negative = growth inhibition, usual class: inhibitors; hit rate 12% among 420,000; chicken DT40 Tdp1-/-;hTDP1 cells + 20 nM CPT, ATP luminescence, 48 h; further: potency means the concentration at half of the fitted maximal effect; nearly all actives have a fitted effect of over 55% in size
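Chicken DT40 Tdp1-/- cells stably complemented with human TDP1 were seeded at 400 cells/well in medium containing 20 nM camptothecin, exposed to pin-transferred compounds, and grown at 37 °C for at least 48 hr. Viability was read as ATP luminescence.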
IL1B secr inh: inhibitors of inflammasome signaling (IL-1 beta secretion); THP-1 LPS/ATP IL-1B secretion, AlphaLISA, 16 h; active compounds read low; activity change, % at 57.5 µM; hit rate 4.7% among 360,000; in the data active means activity change below about -50%; inconclusive means mostly about -30% to -49%
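THP-1 cells pretreated 1 hr with compounds (up to 57.5 uM final), then stimulated with LPS (250 ng/mL final) plus ATP (1.25 mM final); secreted IL-1B measured by AlphaLISA after 16 hr, decreased signal indicating inhibition.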
HT1080 IDH1KD tx: toxicity to HT-1080 IDH1 knockdown cells (counter line). HT-1080 IDH1 knockdown viability, ATP luminescence, 48 h. Potency, µM (titrated, usually from 46.1 µM), without a hit: top-dose activity, negative = toxicity, usual class: cytotoxic. hit rate 2% among 360,000. AID 686971;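 further: potency means the concentration at half of the fitted maximal effect; 0% = DMSO wells and -100% = cell-free medium wells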
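Luminescent ATP read-out (CellTiter-Glo, 10 min at room temperature) after 48 h compound exposure at 37 °C gave viability of IDH1-knockdown HT-1080 cells. Activity was normalised to DMSO and cell-free wells, then fitted as concentration-response curves.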
* hit, by the source's call; [ ] = dose if it differs, or a comment. Shown are actives, neighbours in structure and some others; about 19% of the full set was active somewhere. Unless noted, the call rests on the fitted dose curve; in most records, active means well fitted curve in the direction sought with a large enough effect; inconclusive means small, poorly fitted or top-dose-only effect, or another doubt; inactive means no such curve, though single readings can be large; an effect the other way counts as inactive or inconclusive. Unless noted, on the % scale 0 is the no-effect control and ±100 the full control effect.

`CCN1/C(=C/c2ccc3ccccc3[n+]2CCCS(=O)(=O)[O-])C=Cc2cc(C)ccc21` gave HT1080NT lethal -13.7%, DT40 TDP1 no CPT inconclusive, TDP1 cell CPT inconclusive, IL1B secr inh 5.2 and HT1080 IDH1KD tx -17.5%.
COCCCNc1ncnc2c1c(-c1ccccc1)cn2-c1ccc(C)c(Cl)c1 was read as DT40 TDP1 no CPT inconclusive and TDP1 cell CPT 18.4µM*.
Screening CCc1ccc(-n2c(CSc3nnnn3-c3ccccc3)nc3ccccc3c2=O)cc1 returned HT1080NT lethal 7.5%, DT40 TDP1 no CPT 18.4µM*, TDP1 cell CPT inconclusive, IL1B secr inh 4.3 and HT1080 IDH1KD tx 1.3%.
`CCCCN(CC)CCNC(=O)C1CCN(c2nnc(C)c3c(C)n(-c4ccc(C)cc4)nc23)CC1` gave DT40 TDP1 no CPT 20.6µM* and TDP1 cell CPT inconclusive.
`C[C@H](NC(=O)c1nc[nH]c1C(=O)NCCCCCN)C(=O)OCc1ccccc1` gave HT1080NT lethal 5.5%, DT40 TDP1 no CPT -20.2%, TDP1 cell CPT -12.2%, IL1B secr inh 18.3 and HT1080 IDH1KD tx 5.2%.
For O=c1c2sccc2nc(SCc2cc(=O)n3cc(Br)ccc3n2)n1Cc1ccccn1 the results were HT1080NT lethal 3.3%, DT40 TDP1 no CPT 20.6µM*, TDP1 cell CPT 20.6µM*, IL1B secr inh -53.3* and HT1080 IDH1KD tx -1.4%.
Screening Cc1c(CN2CCC(CO)(CCOc3ccccc3)CC2)[nH]c2c(Cl)cccc12 returned HT1080NT lethal 20.6µM*, DT40 TDP1 no CPT inconclusive, TDP1 cell CPT inconclusive, IL1B secr inh 0.0 and HT1080 IDH1KD tx 18.4µM*.
Screening CN(C)CCCNc1cc(-c2ccccc2)nc2cc(-c3cccc(F)c3)nn12 returned HT1080NT lethal inconclusive, DT40 TDP1 no CPT 7.31µM*, TDP1 cell CPT inconclusive, IL1B secr inh -88.0* and HT1080 IDH1KD tx inconclusive.
CC(/C=C/c1ccccc1)=N/NC(=O)c1cc([N+](=O)[O-])cc([N+](=O)[O-])c1 was read as HT1080NT lethal -1.1%, DT40 TDP1 no CPT 5.17µM*, TDP1 cell CPT 5.17µM*, IL1B secr inh 0.0 and HT1080 IDH1KD tx 1.9%.
For COCCN1C(=O)CCC1(C)c1nnnn1-c1ccc2ccccc2c1 (stereo unspecified) the results were HT1080NT lethal 20.1%, DT40 TDP1 no CPT 6.1%, TDP1 cell CPT 12.9%, IL1B secr inh 46.7 and HT1080 IDH1KD tx 6.6%.
For CCOC(=O)C1(C)CCN1C(=O)c1ccc(Cl)nc1 (stereo unspecified) the results were HT1080NT lethal 25.7%, DT40 TDP1 no CPT 1.4%, TDP1 cell CPT 7.3%, IL1B secr inh -1.2 and HT1080 IDH1KD tx 16.5%.
For CCCOC(=O)/C(C(N)=NCc1ccccc1)=C(\O)OCCC the results were HT1080NT lethal -4.0%, DT40 TDP1 no CPT inconclusive, TDP1 cell CPT inconclusive, IL1B secr inh -6.5 and HT1080 IDH1KD tx inconclusive.
`Cc1nnc(SCC(=O)c2c[nH]c3ccccc23)n1C1CC1` gave HT1080NT lethal 2.1%[9.24 µM], DT40 TDP1 no CPT 2.6%, TDP1 cell CPT -8.7%, IL1B secr inh 17.6 and HT1080 IDH1KD tx -1.0%.
For Cc1oc(=O)c(NC(=O)c2ccccc2)cc1C(=O)c1ccccc1 the results were HT1080NT lethal -16.9%, DT40 TDP1 no CPT inconclusive, TDP1 cell CPT inconclusive, IL1B secr inh 0.5 and HT1080 IDH1KD tx -4.3%.
`CCC(=O)Nc1ccc2c(c1)nc(CCNC(=O)c1ccco1)n2C` gave HT1080NT lethal 16.8%, DT40 TDP1 no CPT 0.1%, TDP1 cell CPT -0.3%, IL1B secr inh -5.9 and HT1080 IDH1KD tx 16.6%.
`CCCCC(CCC(=O)Nc1ccc(C(=O)OC)cc1)C(=O)O` (stereo unspecified) gave HT1080NT lethal 10.0%, DT40 TDP1 no CPT -7.7%, TDP1 cell CPT 3.5%, IL1B secr inh 4.3 and HT1080 IDH1KD tx 15.0%.
N#Cc1nc(N2CCCCC2)nc(N(c2ccccc2)c2ccccc2)n1 was read as DT40 TDP1 no CPT 12.6µM* and TDP1 cell CPT 11.2µM*.
Screening Cn1c(NC(=O)Cc2cccc3ccccc23)cc(=O)n(C)c1=O returned HT1080NT lethal 0.1%, DT40 TDP1 no CPT -29.0%, TDP1 cell CPT -27.3%, IL1B secr inh -10.5 and HT1080 IDH1KD tx -1.5%.
Cc1cc(Cl)c(S(=O)(=O)NC2CCCCC2)cc1OCC(=O)Nc1nncs1 was read as HT1080NT lethal -9.1%, DT40 TDP1 no CPT 23.1µM*, TDP1 cell CPT 25.9µM*, IL1B secr inh 17.1 and HT1080 IDH1KD tx inconclusive.
`CC1(C)CCCN(C(=O)c2coc(=O)c(Br)c2)C1` gave HT1080NT lethal -4.4%, DT40 TDP1 no CPT 0.82µM*, TDP1 cell CPT 0.92µM*, IL1B secr inh 10.9 and HT1080 IDH1KD tx -12.4%.
CN(C(=O)c1ccc(NC(=O)Cc2ccc(NC(=O)C3CCCN(C(=O)CCc4ccccc4)C3)cc2)cc1)C1CCCC1 (stereo unspecified) was read as HT1080NT lethal -0.6%, DT40 TDP1 no CPT 20.6µM*, TDP1 cell CPT 23.1µM*, IL1B secr inh -7.8 and HT1080 IDH1KD tx -2.7%.
For CCc1nc(C#N)c(N2CCCCC2)o1 the results were HT1080NT lethal 4.0%, DT40 TDP1 no CPT 0.5%, TDP1 cell CPT -3.7%, IL1B secr inh 3.9 and HT1080 IDH1KD tx 8.2%.
`Cc1ccc2nc(/C(C#N)=C/c3ccc(-c4cccc([N+](=O)[O-])c4)o3)[nH]c2c1` gave HT1080NT lethal -1.9%, DT40 TDP1 no CPT inconclusive, TDP1 cell CPT inconclusive, IL1B secr inh 0.0 and HT1080 IDH1KD tx 13.3%.
For CCCCn1c(N)c(N(Cc2ccccc2OC)C(=O)c2ccc([N+](=O)[O-])s2)c(=O)[nH]c1=O the results were HT1080NT lethal -18.4%, DT40 TDP1 no CPT 18.4µM*, TDP1 cell CPT inconclusive, IL1B secr inh 65.0 and HT1080 IDH1KD tx -9.8%.
`COC(=O)c1cc(OC)c(OC)c(OC)c1NC(=O)c1cc(=O)n(C)c(=O)n1C` gave DT40 TDP1 no CPT -3.8% and TDP1 cell CPT 2.5%.
Screening Cc1cccc(C)c1NC(=O)CCCN1CC(C)OC(C)C1 (stereo unspecified) returned HT1080NT lethal 11.4%, DT40 TDP1 no CPT -2.5%, TDP1 cell CPT -1.6%, IL1B secr inh -3.4 and HT1080 IDH1KD tx 0.2%.
Cn1c(SCC(=O)NC(=O)NCc2ccco2)nnc1C(F)(F)F was read as HT1080NT lethal 6.8%, DT40 TDP1 no CPT -0.2%, TDP1 cell CPT 1.6%, IL1B secr inh 3.7 and HT1080 IDH1KD tx 12.9%.
For O=C1CCN(Cc2ccccc2)CCN1CCOc1ccccc1 the results were HT1080NT lethal -1.5%, DT40 TDP1 no CPT 16.4µM*, TDP1 cell CPT 20.6µM*, IL1B secr inh -4.3 and HT1080 IDH1KD tx -3.9%.
COc1ccc(OCCNc2cc(N3CCOCC3)ccc2[N+](=O)[O-])cc1 was read as HT1080NT lethal inconclusive, DT40 TDP1 no CPT inconclusive, TDP1 cell CPT inconclusive, IL1B secr inh -16.9 and HT1080 IDH1KD tx inconclusive.
